# Publication PMC4336329 (PLoS ONE, 2015)
# About 14,000 (4.5%) of roughly 310,000 compounds showed an effect of 50% or more. The effect is printed as a negative number. The full list was thinned out, with strong results kept by preference.
# Target: human ether-à-go-go-related gene (hERG) potassium channel (human, UniProt Q12809)
# Test: primary screen, population patch clamp on CHO cells stably expressing hERG; higher = less effect of the substance
# 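Note: peak tail current of the secondary pulse compared with the same well before compound.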
# Sequence of human ether-à-go-go-related gene (hERG) potassium channel (Q12809 whole entry, looked up): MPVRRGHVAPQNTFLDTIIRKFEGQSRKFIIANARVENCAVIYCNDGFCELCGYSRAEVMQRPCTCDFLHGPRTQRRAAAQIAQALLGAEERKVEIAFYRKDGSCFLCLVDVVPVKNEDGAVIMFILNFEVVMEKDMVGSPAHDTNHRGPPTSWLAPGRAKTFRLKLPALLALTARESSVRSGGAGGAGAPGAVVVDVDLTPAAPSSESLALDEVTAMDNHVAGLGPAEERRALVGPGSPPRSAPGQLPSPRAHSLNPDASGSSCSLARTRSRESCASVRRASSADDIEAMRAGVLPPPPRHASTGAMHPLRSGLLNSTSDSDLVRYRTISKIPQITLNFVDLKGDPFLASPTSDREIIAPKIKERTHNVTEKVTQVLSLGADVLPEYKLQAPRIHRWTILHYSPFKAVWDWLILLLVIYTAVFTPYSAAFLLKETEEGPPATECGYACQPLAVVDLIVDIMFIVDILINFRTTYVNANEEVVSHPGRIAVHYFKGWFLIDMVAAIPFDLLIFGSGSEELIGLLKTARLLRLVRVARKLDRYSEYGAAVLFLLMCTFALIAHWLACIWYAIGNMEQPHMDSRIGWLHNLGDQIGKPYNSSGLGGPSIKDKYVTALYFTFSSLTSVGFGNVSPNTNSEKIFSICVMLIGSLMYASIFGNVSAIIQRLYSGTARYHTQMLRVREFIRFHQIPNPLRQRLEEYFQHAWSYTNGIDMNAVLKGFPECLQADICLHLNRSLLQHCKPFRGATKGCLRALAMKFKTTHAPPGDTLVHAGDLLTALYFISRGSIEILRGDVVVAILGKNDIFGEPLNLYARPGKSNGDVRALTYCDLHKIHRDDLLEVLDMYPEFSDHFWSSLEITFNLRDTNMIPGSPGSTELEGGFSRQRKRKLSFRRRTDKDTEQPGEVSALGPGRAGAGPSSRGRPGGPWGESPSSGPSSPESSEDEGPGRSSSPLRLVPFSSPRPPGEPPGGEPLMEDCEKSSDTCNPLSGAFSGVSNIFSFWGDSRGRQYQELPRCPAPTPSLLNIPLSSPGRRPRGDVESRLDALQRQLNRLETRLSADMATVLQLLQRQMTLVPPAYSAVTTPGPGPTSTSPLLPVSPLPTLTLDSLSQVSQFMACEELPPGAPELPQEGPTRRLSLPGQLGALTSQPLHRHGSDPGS
row,Structure (SMILES),"hERG current change (%, negative = inhibition) at 10uM"
1,CN1CCN(S(=O)(=O)c2ccc(=O)[nH]c2)CC1,7.85%
2,O=C(N/N=C\c1ccccn1)c1ccccc1O,11%
3,Cc1ncoc1C(=O)NC1CC(C)(C)Cc2c1cnn2-c1ccc(F)cc1 (stereo not shown),-20.7%
4,CCn1ncc(C2=NOC(C(=O)Nc3c(C)nn(Cc4ccc(F)cc4)c3C)C2)c1C (stereo not shown),10.3%
5,Cl.OC(COCc1ccccc1)CN1CCCCC1 (stereo not shown),6.73%
6,CSCC[C@H](NC(=O)C1=NN(c2c(F)c(F)cc(F)c2F)C(=O)CC1)c1nc2ccccc2[nH]1,-13.3%
7,CC1CN(CCCCSc2ccc(Cl)cc2)CC(C)O1.O=C(O)C(=O)O (stereo not shown),-31.6%
8,Cc1cccc(-c2noc(-c3ccc4c(c3)OCO4)n2)c1,7.53%
9,COC(=O)N/N=C(\C)c1ccc(Br)cc1,11.6%
10,O=C(COc1ccc2ccccc2c1)N1CCN(C(=O)c2cccnc2)CC1,-25%
11,Nc1c(Cl)ncnc1NCC(O)CO (stereo not shown),17.7%
12,CCCCC1C(C#N)=C(C)NC2=C1C(=O)CC(C)(C)C2 (stereo not shown),-9.68%
13,CCc1ccc(/C=N/NC(=O)c2cc(-c3ccccc3OC)nc3ccccc23)s1,9.69%
14,O=C(NCc1ccc(Cl)cc1)c1ccc2c(=O)n(CC3CCCO3)c(=S)[nH]c2c1 (stereo not shown),7.01%
15,Cc1nc([N+](=O)[O-])c(N2CCN(C)CC2)n1Cc1ccccc1,-10.4%
16,O=C(NCCc1ccc(OC(F)F)cc1)C1CC(=O)N(c2ccc3c(c2)OCCO3)C1 (stereo not shown),-47.6%
17,CCN(CC)C(=O)OCc1c(-c2ccccc2)ncc2ccccc12,-25.5%
18,CC1=C(C(=O)Nc2ccccc2)C(c2ccc(C)o2)n2c(s/c(=C/c3ccccc3)c2=O)=N1 (stereo not shown),18.1%
19,CC1CCCCN1CCNC(=O)c1cc2c(-c3ccccc3F)nn(C)c2s1 (stereo not shown),-56.1%
20,CCCNC(=O)c1c(N)n(-c2cccc(OC)c2)c2nc3ccccc3nc12,-5.21%
21,Cc1ccc(CSc2ncnc3ccccc23)cc1,11.3%
22,Cc1ccc(C)c(S(=O)(=O)N2CCN(C(=O)Cn3c(C(F)(F)F)nc4ccccc43)CC2)c1,-1.16%

row,Structure (SMILES),"hERG current change (%, negative = inhibition) at 10uM"
1,C[C@H](NC(=O)N1C[C@H]2C[C@@H](C1)c1cccc(=O)n1C2)C(=O)Nc1cccc(F)c1,2.4%
2,CCC(=O)N1CCN(c2nnc(-c3ccccc3)c3ccccc23)CC1,-13.5%
3,CCOC(=O)c1sc(=S)n(C)c1NC(=O)c1ccc(OC)cc1,17.4%
4,CN(C)CCNC(=O)c1cccc(NS(=O)(=O)c2ccc(Cl)c(Cl)c2)c1,0.919%
5,CCN1CCN(C(=O)/C(C#N)=C/c2ccc(OC(F)F)cc2)CC1.Cl,-74.3%
6,O=C(NCCN1CCOCC1)/C(=C/c1ccc(F)cc1)NC(=O)c1ccccc1,-67.8%
7,CN(C)CCNC(=O)c1cc2c(s1)-c1ccc(Cl)cc1SC2,-81.1%
8,Cc1ccc(C2/C(=C(/O)c3ccccc3)C(=O)C(=O)N2CCN2CCOCC2)o1 (stereo not shown),-2.22%
9,CC(C)C(=O)N1CCN(c2ccccc2NC(=O)Cc2ccc(Cl)cc2)CC1,-69.7%
10,O=C(Nc1ccc(C(F)(F)F)cc1)C1CCCN1S(=O)(=O)c1cccc2cccnc12 (stereo not shown),-51.9%
11,Cn1c2ccccc2c(=O)c2cc(C#Cc3ccccn3)ccc21,-0.776%
12,CC1(C)CC(=O)C(C=NCCN2CCN(C(=O)Cc3ccccc3)CC2)=C(O)C1,-24.8%
13,Cn1c(=O)c2c(nc(N/N=C/c3cccnc3)n2Cc2ccccc2)n(C)c1=O,-51.2%
14,O=C(Oc1c(Br)cc(C(=S)N2CCOCC2)cc1Br)c1ccc(Cl)cc1,11.3%
15,Cc1nc2scc(C)n2c(=O)c1S(=O)(=O)Nc1ccc(F)cc1,-22.8%
16,Cc1sc2ncnc(Oc3ccc(-n4ccnc4)cc3)c2c1C,-68.4%
17,Cc1ccc(/C=N/NC(=O)CN2CCN(Cc3ccccc3)CC2)s1,-55.8%
18,COc1ccccc1NS(=O)(=O)c1cc(C(=O)NCC(c2ccc(F)cc2)N2CCOCC2)ccc1C (stereo not shown),-19.1%
19,C=CCOc1cccc(C2C(C(=O)c3ccc(C)o3)=C(O)C(=O)N2c2nccs2)c1 (stereo not shown),7.99%
20,COc1ccccc1C(=O)N/C(=C\c1ccc(Br)cc1)C(=O)NCCCO,-34.3%
21,Cc1cc2ccccc2c(=O)n1CC(=O)NCCC1=CCCCC1,8.01%
22,O=c1c2cc(N3CCOCC3)ccc2[nH]c(=S)n1CCCN1CCCC1,-4.98%

row,Structure (SMILES),"hERG current change (%, negative = inhibition) at 10uM"
1,COc1cc(C)c(S(=O)(=O)NOCc2ccc([N+](=O)[O-])cc2)c(C)c1C,8.43%
2,CCCCNC(=O)[C@H](Cc1c[nH]c2ccccc12)NC(=O)c1ccccc1Cl,-8.26%
3,Cc1cc(N2CCN(C)CC2)nc2ccc(NC(=O)c3cccnc3Cl)cc12,-2.54%
4,CCCn1c(N)c(C(=O)CSc2nnnn2-c2ccc(O)cc2)c(=O)n(C)c1=O,5.2%
5,CN(c1ccc(C(=O)N/N=C/c2cccc([N+](=O)[O-])c2)cc1)S(=O)(=O)c1ccccc1,1.88%
6,COCC1CCCCN1Cc1cn[nH]c1-c1ccc(OC)cc1OC (stereo not shown),-25.5%
7,CN(C)CCCN(Cc1cc2cc3c(cc2[nH]c1=O)OCO3)C(=S)NCc1ccco1,-19.2%
8,COc1ccc(C(=O)N/C(=C\c2cn(S(=O)(=O)N(C)C)c3ccccc23)C(=O)NCCCn2ccnc2)cc1,1.07%
9,COc1ccc(Br)cc1CN1CCCC(C(=O)N2CCCCC2)C1.O=C(O)C(=O)O (stereo not shown),-55.8%
10,S=c1[nH]c2ccc(Cl)cc2s1,21.1%
11,COc1ccc2c(c1)nc(SCC(=O)C(C)(C)C)n2C,-2.82%
12,O=C(CCn1nc(-c2ccccc2)ccc1=O)N1CCN(c2ccccn2)CC1,-53.1%
13,Cc1cccc(OCC(=O)Nc2ccc3c(c2)nc(CCN2CCCCC2)n3C)c1,-77.2%
14,CCCCN(CC)CCNC(=O)c1cc2c(-c3ccc(Cl)cc3)nn(C)c2s1,-74.8%
15,CC(C)c1ccc2oc(=O)cc(CN3CCN(Cc4ccccc4)CC3)c2c1,17.5%
16,CC(C)(C)C(=O)Nc1ccc(-c2cc3cc(Cl)ccc3o2)cc1,8.12%
17,CCSC1=N/C(=C\C=C2/Oc3ccccc3N2CC)C(=O)S1,-3.2%
18,Cn1nc(-c2ccccc2F)c2cc(C(=O)N3CCN(C(=O)c4ccco4)CC3)sc21,-57.2%
19,Cc1ccc(C(=O)NCCC(=O)NCc2ccco2)cc1,9.59%
20,Cc1cc(=O)[nH]c(SCc2cccc3cccnc23)n1,13.3%
21,COc1ccccc1CNC(=O)C1CC2Cn3c(nc4cc5ccccc5cc43)C2N1C (stereo not shown),-43.8%
22,Cc1ccc(C(=O)N/C(=C/c2cccnc2)C(=O)O)cc1,8.41%

row,Structure (SMILES),"hERG current change (%, negative = inhibition) at 10uM"
1,O=C(O/N=C\c1ccc(N2CCOCC2)c([N+](=O)[O-])c1)c1ccc(F)cc1,-6.14%
2,O=C(NC1CC2CCCC(C1)N2C(=O)Nc1ccccc1)c1ccncc1 (stereo not shown),0.052%
3,Cc1ccc(-n2ncc3c2CC(C)(C)CC3NC(=O)CCc2c(C)noc2C)cc1 (stereo not shown),-32.3%
4,COc1cccc(OC)c1C(=O)Nc1ccc(Cc2ccncc2)cc1,8.86%
5,O=C1c2ccccc2C(=O)N1CCCCSc1nnnn1-c1ccccc1,-51.7%
6,Cc1sc2nc(CN3CCCC3)nc(N3CCN(S(=O)(=O)c4ccccc4)CC3)c2c1C,-67%
7,COc1ccccc1N1CCN(Cc2c(F)cccc2F)CC1,-18%
8,COc1ccc(OC)c(C2=Nn3c(nnc3-c3cc(OC)c(OC)c(OC)c3)SC2)c1,-21%
9,O=C(NC(=S)N1CCN(c2ccc(Cl)cc2[N+](=O)[O-])CC1)c1cccs1,-30%
10,COCCN(CCOC)c1nc(-c2ccc(C)cc2)nc2ccccc12.Cl,-65.4%
11,Cc1cc(NC(=O)CSc2nnc(-c3ccco3)n2Cc2ccccc2)no1,-44.3%
12,CCc1nc2ccccc2n1CCC(=O)O.Cl,-5.88%
13,Cc1c(C(=O)N2CCN(c3ccccn3)CC2)sc2ncnc(N3CCN(c4ccccc4)CC3)c12,-32.8%
14,CCC(Oc1cc(Cl)ccc1Cl)C(=O)N1CCC2(CC1)OCCO2 (stereo not shown),4.7%
15,COc1ccc(-c2cc(CCCC(=O)NCCc3ccc(OC)cc3OC)no2)cc1,5.37%
16,COc1ccc(CCC(=O)NCc2cn3ccsc3n2)cc1,13%
17,FC(F)(F)c1cc(Sc2ccccc2)nc(-c2ccccn2)n1,-19.3%
18,O=C(O)COc1ccccc1/C=N/NC(=O)CN1CCN(S(=O)(=O)c2ccc(Br)cc2)CC1,4.89%
19,CCOC(=O)Cc1csc(NC(=O)c2cccc(Cl)c2)n1,-13%
20,CCOc1nc(NCCO)nc(Nc2ccc([N+](=O)[O-])cc2)n1,-9.66%
21,Fc1cccc2sc(Nc3nnc(-c4ccccc4)o3)nc12,20.5%
22,O=C(CCNC(=O)c1ccco1)Nc1ccccc1,15%
